Screen size: about 410,000 compounds; about 18,000 (4.4%) were called active. Inconclusive results (about 7%) are left out. The sample as a whole holds a higher share of actives than the screen did. Values without a mark were called inactive. Cut-off read from the data, not from the text of the source: active = activity change below about -60%; inconclusive = no clear call, values can overlap the other calls; inactive = above about -39%.
Assay: qHTS Assay for inhibitors of the human cytomegalovirus (HCMV)
Settings: HFF cells, HCMV-luciferase reporter, 72 h; at 57.5 µM; hits give low values
Procedure, shortened: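 Two-dose cell screen: HFF monolayers treated with compounds and infected with luciferase-expressing HCMV at 1 PFU/cell, 72 h at 37C, then lysed for luciferase measurement.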
Compound CCOc1ccc(-c2n[nH]c3c2C(c2ccccc2OC)N(c2ccc(Br)cc2)C3=O)cc1 (configuration not stated) has an activity change, negative = inhibition of 21.3%. For Cc1[nH]c2ccccc2c1C(=O)CN1CCCC(C)C1 (configuration not stated), the activity change, negative = inhibition was 64%. For CN(Cc1ccccc1)C(=O)CCS(=O)(=O)c1cc(Br)cc2c1N(C(=O)C1CC1)CC2, the activity change, negative = inhibition was -14.4%. In the case of Nc1nc(NCC2CCCO2)nc(Nc2ccccc2F)c1[N+](=O)[O-] (configuration not stated), the activity change, negative = inhibition is reported as -34.2%. Cc1ccc(Cl)cc1NC(=O)CSc1nccn1C gave an activity change, negative = inhibition of -11.3%. O=C(N/N=C/c1c(O)n(C2CC2)c(=S)[nH]c1=O)c1ccccc1 gave an activity change, negative = inhibition of -8.42%. Work on CC(Sc1nnc(COc2ccccc2)n1-c1ccccc1)C(=O)O (configuration not stated) yielded an activity change, negative = inhibition of -4.35%. For COc1ccc(Br)cc1CNC(=O)c1cc(=O)[nH]c2ccc(S(=O)(=O)N3CCCC3)cc12, the activity change, negative = inhibition was 37.6%. For O=C(O)c1ccc(Cn2cnc3c(=S)nc[nH]c32)cc1, the activity change, negative = inhibition was 1.65%. For Cc1cc(S(=O)(=O)NCC(C)C)ccc1OCC(=O)NC1CC1, the activity change, negative = inhibition was -9.36%. In the case of COc1ccc(Cc2n[nH]c(=S)n2NC(=O)Nc2ccc(C)cc2)cc1, the activity change, negative = inhibition is reported as 4.71%. CCNC(=S)Nc1ccc2c(c1)c(=O)n(C)n2Cc1ccc(Cl)cc1 showed an activity change, negative = inhibition of -4.48%. In the case of Cc1[nH]nc(-c2ccc(OCc3cnn(-c4ccccc4)c3)cc2O)c1Oc1ccc(Cl)cc1, the activity change, negative = inhibition is reported as -95.2% (active). With CCc1ccc(N(CC)c2ncnc3nc[nH]c23)cc1 the activity change, negative = inhibition was -84.7% (active). Compound CCCNC(=O)C1(C)CCN(Cc2ccc(Cl)c(Cl)c2)C1 (configuration not stated) has an activity change, negative = inhibition of -29%. CCCN1CCc2nc(N3CCN(C)CC3)ncc2C1 showed an activity change, negative = inhibition of 0.276%. In the case of CN(CCc1cnn(C)c1)Cc1cn(C)nc1-c1ccccc1F, the activity change, negative = inhibition is reported as 5.69%. Compound Cc1ccc(C)c(S(=O)(=O)n2nc(C)c(S(=O)(=O)N3CCC(C)CC3)c2C)c1 has an activity change, negative = inhibition of -3.95%. Work on CCC(=O)N1CCc2cc(CNS(=O)(=O)c3ccc(Br)s3)ccc21 yielded an activity change, negative = inhibition of -28.1%. Cn1c(=O)n(C)c(=O)n(CC(=O)N2CCCCC2)c1=O gave an activity change, negative = inhibition of 32.3%. For COc1ccc(CNC(=O)c2ccc3c(c2)nc2n3CCOC2)c(OC)c1, the activity change, negative = inhibition was 2.67%. In the case of Cc1ccnc(NC(=O)c2ccc(NC(=O)c3ccco3)cc2)c1, the activity change, negative = inhibition is reported as -84.7% (active). In the case of CC(c1ccccc1)n1c(NCCCn2ccnc2)nc2c1c(=O)[nH]c(=O)n2C (configuration not stated), the activity change, negative = inhibition is reported as 97.4%. Work on O=C(COC(=O)CNC(=O)C1CCCCC1)NCc1ccccc1 yielded an activity change, negative = inhibition of 69.4%. For O=C(Nc1ccc2c(c1)OCO2)c1cc(-c2cccc(Cl)c2)on1, the activity change, negative = inhibition was 11.5%. With CCN(CCCNC(=O)c1cc2cc3cc(OC)ccc3nc2s1)c1ccccc1 the activity change, negative = inhibition was 44.1%. CCOc1ccccc1-n1c(SCC(=O)NCc2ccco2)nnc1-c1ccncc1 gave an activity change, negative = inhibition of 24.1%. O=C(NCCN1CCN(C(=O)c2cccc([N+](=O)[O-])c2)CC1)C(=O)NCc1ccc(Cl)cc1 showed an activity change, negative = inhibition of 27.7%. For COc1ccc(-c2cc(=O)oc3cc(OC(C)C(=O)Nc4ccc(CN5CCOCC5)cc4)ccc23)cc1 (configuration not stated), the activity change, negative = inhibition was -70.7% (active). COc1ccc(NC(=O)NNC(=O)COc2cc(C)c(Cl)c(C)c2)c(OC)c1 showed an activity change, negative = inhibition of -4.84%. In the case of NC1=NC(c2cc(F)cc(F)c2)n2c(nc3ccccc32)N1 (configuration not stated), the activity change, negative = inhibition is reported as -1.84%. Work on O=C(NCCCN1CCCC1=O)c1cccc(S(=O)(=O)NCc2ccccc2)c1 yielded an activity change, negative = inhibition of 0.765%. In the case of O=C(NCCC1=CCCCC1)c1ccc2c(c1)N(Cc1ccccc1F)C(=O)c1ccccc1S2(=O)=O, the activity change, negative = inhibition is reported as 2.55%. In the case of CC1=NN(C(=O)CCc2ccccc2O)C(O)(C(F)(F)F)C1 (configuration not stated), the activity change, negative = inhibition is reported as -66% (active). For CCn1cc(C(=O)NCCc2ccccc2)c(=O)c2cc(S(=O)(=O)N3CCCCCC3)ccc21, the activity change, negative = inhibition was -9.08%. For Cc1ccc(CCNC(=O)c2ccc(CS(=O)(=O)Cc3cccc(C)c3)o2)cc1, the activity change, negative = inhibition was -17.4%. COc1cccc(-c2cc3nc(NCc4ccccc4OC)n(C)c(=O)c3s2)c1 showed an activity change, negative = inhibition of -13.2%. With CCOC(=O)C1CN(S(=O)(=O)c2ccc(OC)cc2)c2cc(Cl)ccc2O1 (configuration not stated) the activity change, negative = inhibition was -61.8% (active). CC(C)CNc1cccc2c1S(=O)(=O)N[C@H](C)CO2 showed an activity change, negative = inhibition of -8.73%. In the case of COc1ccc(N2CCN(C(=O)C3CCCN(C(=O)c4cc5sccc5n4C)C3)CC2)cc1 (configuration not stated), the activity change, negative = inhibition is reported as -14.9%. For CCOC(=O)CCC(=O)OCC(=O)NC(C)C1CC2CCC1C2 (configuration not stated), the activity change, negative = inhibition was -99.5% (active). In the case of O=C(NCCc1ccccc1)/C(=C\c1ccc([N+](=O)[O-])cc1)NC(=O)c1ccccc1, the activity change, negative = inhibition is reported as -102% (active). Cc1noc(/C=C/N(C)C)c1S(=O)(=O)N1CCCC(C(=O)Nc2cccc(F)c2)C1 (configuration not stated) showed an activity change, negative = inhibition of 4.81%. O=C1CN(C(=O)Nc2ccccc2C(F)(F)F)C(c2ccccc2)c2c(sc3c2CCCC3)N1 (configuration not stated) gave an activity change, negative = inhibition of -16.6%. Compound COc1ccc(CCC(=O)NCc2ccc3c(c2)CCN3C(=O)c2ccc(F)cc2)cc1 has an activity change, negative = inhibition of 15.1%. In the case of O=c1c2ccccc2ncn1CCCCOc1ccccc1F, the activity change, negative = inhibition is reported as -105% (active). In the case of COc1ccc(-c2nc3ccccc3o2)cc1NC(=O)c1cc([N+](=O)[O-])ccc1N1CCOCC1, the activity change, negative = inhibition is reported as 17.1%. Work on CN1CCC(N(C)C(=O)c2ccc(Cl)c(S(=O)(=O)Nc3ccc(Cl)cc3)c2)CC1 yielded an activity change, negative = inhibition of -3.23%. With CCCCn1c(N)c(N(CCC(C)C)C(=O)COC(=O)c2cccnc2OCC)c(=O)[nH]c1=O the activity change, negative = inhibition was -5.28%. Cn1nnnc1SCCNCc1ccc(Cl)c(Cl)c1 showed an activity change, negative = inhibition of 6.59%. CCOC(=O)c1c(-c2ccc(OC)cc2)oc2ccc(OCc3ccc(C(=O)OC)cc3)cc12 showed an activity change, negative = inhibition of -6.67%. In the case of CCOC(=O)c1cccn1C1C(=O)N(Cc2ccc(OC)cc2)c2c(F)cccc21 (configuration not stated), the activity change, negative = inhibition is reported as -32%. Compound COc1ccc(S(=O)(=O)c2c(Nc3ccc(C)cc3)sc(C(=O)c3ccc(C)cc3)c2N)cc1 has an activity change, negative = inhibition of -10.2%. CC(=O)N1CCN(c2ccc(NCc3ccc(C(C)C)cc3)cc2)CC1 gave an activity change, negative = inhibition of -36.3%. With COCCCNC(=O)c1c(NC(=O)c2cc(=O)c3cc(C)c(C)cc3o2)sc2c1CCCC2 the activity change, negative = inhibition was 11.5%. Work on CCc1ccccc1NC(=O)/C(=C/c1ccccc1)c1ccccc1 yielded an activity change, negative = inhibition of -13.4%. For Cc1ccc(NC(=O)CSc2nc3c([nH]c4ccccc43)c(=O)n2-c2ccccc2)c(C)c1, the activity change, negative = inhibition was -65.4% (active). For OC[C@@H]1CN(Cc2ccncc2)C[C@H](n2cnc3c(N4CCN(c5ccccc5)CC4)ncnc32)O1, the activity change, negative = inhibition was -88% (active). With CCC(=O)N1CCc2cc(S(=O)(=O)NC(C(=O)Nc3ccc(C(C)=O)cc3)C(C)C)ccc21 (configuration not stated) the activity change, negative = inhibition was 7.35%. With CCc1cc(-c2nnn(CCC3COCCO3)c2CC)ccc1-c1cn(Cc2ccc3ccccc3c2)nn1 (configuration not stated) the activity change, negative = inhibition was -80.6% (active). COc1ccc(NC(=O)c2sc3nc[nH]c(=O)c3c2C)cc1 gave an activity change, negative = inhibition of 52.3%. For O=C(NC(=S)N1CCN(Cc2ccccc2)CC1)c1ccccc1, the activity change, negative = inhibition was -3.08%. For CC(=O)c1ccc(S(=O)(=O)N2CCN(C(=O)/C=C/c3ccc4ccccc4n3)CC2)cc1, the activity change, negative = inhibition was -94.7% (active). With CC1(C(=O)NS(=O)(=O)c2cccs2)CCN1C(=O)Cc1ccc(-c2ccccc2)cc1 (configuration not stated) the activity change, negative = inhibition was -1.93%. With Cc1cccc(OCCNC(=S)NC(=O)c2cccnc2)c1 the activity change, negative = inhibition was -37.9%. In the case of COc1ccc(Cl)cc1NC(=O)CN(C)C(=O)c1cc(-c2cccs2)nn1-c1ccccc1, the activity change, negative = inhibition is reported as -21.5%. COc1cc(/C=C/c2ccc(/C=C/c3cc(OC)c(OC)c(OC)c3)cc2)cc(OC)c1OC gave an activity change, negative = inhibition of -35.4%. With CC1=NNC(=O)C1CC(=O)N/N=C/c1ccncc1 (configuration not stated) the activity change, negative = inhibition was 42.5%. For CCOC(=O)C1SC2(C(F)(F)C(F)F)CC1(O)c1c(c(OC)c3occc3c1OC)O2 (configuration not stated), the activity change, negative = inhibition was -23.2%. Compound O=C(CSc1nnc(N2CCOCC2)n1-c1cccc(F)c1)N1CCN(c2ccccn2)CC1 has an activity change, negative = inhibition of -18.8%. In the case of COc1ccc(OCC(=O)Nc2cc(C)c(Cl)cc2OC)c([N+](=O)[O-])c1, the activity change, negative = inhibition is reported as -64.3% (active). Compound COc1ccc(C(=O)NCC(c2ccco2)N2CCc3ccccc32)cc1OC (configuration not stated) has an activity change, negative = inhibition of -5.62%. Work on O=S(=O)(Nc1ccc2nc(-c3cccc(Cl)c3)oc2c1)c1ccccc1 yielded an activity change, negative = inhibition of -36.4%. Compound CCOCCCNC(=O)c1cn(CC)c2ccc(S(=O)(=O)N3CCc4ccccc4C3)cc2c1=O has an activity change, negative = inhibition of 8.54%. COc1ccccc1CNc1nccn(-c2ccc(F)cc2)c1=O gave an activity change, negative = inhibition of 18.6%. For C=Cc1ccc(C(=O)N2CCCC(CCC(=O)N3CCN(c4ccccn4)CC3)C2)cc1 (configuration not stated), the activity change, negative = inhibition was -64.7% (active). For Cc1cc2nc(-c3ccc(NC(=O)c4cc5ccccc5o4)cc3)oc2cc1C, the activity change, negative = inhibition was 98.1%. CC(C)CC(NC(=O)C1CCCN1C(=O)[C@@H](C)NC(=O)OCc1ccccc1)C(=O)NCC(N)=O (some centres not stated) showed an activity change, negative = inhibition of -24.5%. For Cc1cc(C(=O)NNC(=O)CCC2CCCCC2)c(C)o1, the activity change, negative = inhibition was -17%. For CCS(=O)(=O)N1CCc2cc(C(=O)N3CCN(c4ccccc4OC)CC3)ccc21, the activity change, negative = inhibition was 10.3%. With COc1ccc(C(=O)NCC(=O)N/N=C/c2ccc([N+](=O)[O-])s2)cc1OC the activity change, negative = inhibition was -92.4% (active). CCc1nccn1S(=O)(=O)c1cc(Br)ccc1Br gave an activity change, negative = inhibition of 3.85%. In the case of O=C(NNc1cc(Cl)cc(Cl)c1)c1c(F)cccc1Cl, the activity change, negative = inhibition is reported as -68.5% (active). In the case of O=C(CSc1ccccn1)N1CCN(S(=O)(=O)c2ccc(Cl)cc2)CC1, the activity change, negative = inhibition is reported as -33.6%. CCOc1cc(NC(=O)c2ccccc2C(=O)O)c(OCC)cc1NC(=O)c1ccccc1F gave an activity change, negative = inhibition of -3.32%. Work on Cc1ccc(NC(=O)c2ccc(CSc3ncnc4nc[nH]c34)cc2)c(C)c1 yielded an activity change, negative = inhibition of -37%. COc1ccc2c(Cl)c(-c3nnco3)sc2c1 showed an activity change, negative = inhibition of -7.84%.

From PubChem BioAssay AID1259415 (National Center for Advancing Translational Sciences (NCATS), 2018)
% is set by controls: 0 for no effect and ±100 for the full control effect.
